Marburg entry inh – blocks Marburg virus binding to or entry into cells. AID 540276. Potency, µM (highest dose often 37.8 µM), without a hit: at the highest dose activity change, negative = inhibition, most hits filed as inhibitors. 300,000 compounds, 1.8% hits. Marburg virus pseudotyped entry inhibition, cell reporter; calls by dose curve; tested in HEK293 cells; further: on the % scale 0 is the no-effect control and ±100 the full control effect
HCV inh – inhibitors of hepatitis C virus infection | Huh7.5.1 HCVcc-Cre infection, luciferase reporter, 44 h | Potency, µM (titrated, usually from 41.8 µM), without a hit: at the highest dose activity change, negative = inhibition, actives largely listed as inhibitors | 340,000 compounds, 3.4% hits; further: on the % scale 0 is the no-effect control and ±100 the full control effect
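Infectious HCVcc-Cre (~0.5 moi) was added to cells just after compound, with cells seeded 4 h earlier at 1,000 per well. Luciferase activity after 44 h culture reported infection; substrate was incubated 15 min at room temperature before reading.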
Lassa entry inh – inhibitors of Lassa virus binding or cell entry; Lassa virus pseudotype entry inhibition, cell reporter; AID 540256; Potency, µM (top dose mostly 37.9 µM), inactives show top-dose activity change, negative = inhibition, hits mostly inhibitors; 300,000 compounds, 1.2% hits; calls by dose curve; tested in HEK293 cells; further: on the % scale 0 is the no-effect control and ±100 the full control effect; nearly all actives have a fitted effect of over 50% in size
Sm TGR block – blocks Schistosoma mansoni thioredoxin glutathione reductase; purified TGR, DTNB reduction, TNB absorbance 405 nm; Potency, µM (doses to about 114 µM), inactives show at the top dose activity change, negative = inhibition, hits mostly inhibitors; 360,000 compounds, 3% hits; further: on the % scale 0 is the no-effect control and ±100 the full control effect; nearly all actives have a fitted effect of over 60% in size
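Kinetic colorimetric format: TGR-catalysed, NADPH-driven DTNB reduction monitored via TNB absorbance. Enzyme dispensed at 20 nM; compound exposure 15 min at room temperature before reaction start.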
FMDV antiviral – blocks foot and mouth disease virus | FMDV antiviral cell-based qHTS | Potency, µM (top dose mostly 57.9 µM), inactives show at the top dose activity change, negative = inhibition, usual class: inhibitors | 410,000 compounds, 1.2% hits | AID 1159524; calls by dose curve; tested in HEK293T cells; further: read-out not given here; on the % scale 0 is the no-effect control and ±100 the full control effect; nearly all actives have a fitted effect of over 45% in size
RE007 growth inh – less growth of the S. pombe RE007 Vpr strain | S. pombe RE007 Vpr strain, BacTiter-Glo ATP luminescence, 24 h | Potency, µM (series often up to 92.2 µM), inactives show top-dose activity change, negative = less growth, actives largely listed as inhibitors | 360,000 compounds, 0.21% hits; active means well fitted falling curve with a large enough effect; inconclusive means small, poorly fitted or top-dose-only effect; inactive means no such curve, though single readings can be large or run the other way; further: on the % scale 0 is the no-effect control and ±100 the full control effect; nearly all actives have a fitted effect of over 50% in size
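Fission yeast strain RE007, carrying one chromosomally integrated HIV-1 vpr copy, was seeded at OD 0.01 in PMG+AL medium with 23 nL pinned compound. After 24 h at 30 °C and 99% humidity, viability was read by BacTiter-Glo luminescence.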
HCV confirm – confirmation of hepatitis C virus inhibitors | Potency, µM (doses to about 41.8 µM), inactives show at the top dose activity, negative = inhibition, hits mostly inhibitors | HCVcc-Cre infectious virus cell assay, luciferase, inhibition | 640 compounds, 78% hits | shares compounds with HCV inh; further: nearly all actives have a fitted effect of over 80% in size
HCV cytotox – counter-screen for HCV inhibitors: host cell cytotoxicity | shares compounds with HCV inh | HCV host cell line cytotoxicity counterscreen | Potency, µM (doses to about 41.8 µM), for inactives: top-dose activity change, negative = cytotoxicity, hits mostly inhibitors | 640 compounds, 22% hits;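 further: 44 h compound exposure; on the % scale 0 is the no-effect control and ±100 the full control effect; nearly all actives have a fitted effect of over 55% in size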
* hit, by the source's call; [ ] = remark or other dose. A selection: hits, their analogues and other compounds. The true share with any hit is near 7.2%. Unless noted, the call rests on the fitted dose curve; in most records, active means well fitted curve in the direction sought with a large enough effect; inconclusive means small, poorly fitted or top-dose-only effect, or another doubt; inactive means no such curve, though single readings can be large; an effect the other way counts as inactive or inconclusive. Potency means the concentration at half of the fitted maximal effect.

`c1ccc2c(c1)[nH]c1c(N3CCCC3)ncnc12` gave Marburg entry inh inconclusive, HCV inh 8.9µM*, Lassa entry inh -27%, Sm TGR block 5%, FMDV antiviral 13µM*, RE007 growth inh 5%, HCV confirm 7µM* and HCV cytotox 16µM*.
COc1ccc(OC)c2nc(-c3ccc4c(c3)OCO4)ccc12 was read as Marburg entry inh inconclusive, HCV inh 4.5µM*, Lassa entry inh inconclusive, Sm TGR block 11%, FMDV antiviral 53%, RE007 growth inh -7%, HCV confirm 8.9µM* and HCV cytotox 24%.
For CCC(=O)Nc1cc(-c2nn3c(C)nnc3s2)ccc1C the results were Marburg entry inh 12%, HCV inh 13%, Lassa entry inh 13%, Sm TGR block 3%, FMDV antiviral 44% and RE007 growth inh 17%.
O=C(NC1CCCC1)c1ccc2nc[nH]c2c1 was read as Marburg entry inh 23%, HCV inh 7%, Lassa entry inh -3%, Sm TGR block 8%, FMDV antiviral 12% and RE007 growth inh 3%.
For Cc1cc2oc(C(=O)NCCc3ccc(S(N)(=O)=O)cc3)c(C)c2cc1C the results were Marburg entry inh -6%[46.1 µM], HCV inh inconclusive, Lassa entry inh -27%[46.1 µM], Sm TGR block 1%, FMDV antiviral -20%, RE007 growth inh 5%, HCV confirm inconclusive and HCV cytotox 23%.
For CCSc1ncc(Cl)c(C(=O)Nc2sc3c(c2C(=O)NCCCOC)CCCC3)n1 the results were Marburg entry inh 2%[46.1 µM], Lassa entry inh 7%[46.1 µM], Sm TGR block 4% and FMDV antiviral -15%.
Screening Cn1nc(C(C)(C)C)cc1NC(=O)C1(C)CCN1C(=O)CC(c1ccccc1)c1ccccc1 (stereo unspecified) returned FMDV antiviral -22% and RE007 growth inh 12%.
For CC(=O)c1cccc(N=Cc2c(O)ccc3ccccc23)c1 the results were Marburg entry inh inconclusive, HCV inh 4%, Lassa entry inh -14%, Sm TGR block -17%, FMDV antiviral -13% and RE007 growth inh -14%.
For C=CC[C@@H]1C=C[C@@H](Oc2ccc(OC)cc2)[C@H](COC(=O)c2ccc(Br)cc2)O1 the results were Marburg entry inh -4%[14.2 µM].
Screening C=CCN1c2ccccc2[C@]23C[C@@H](C(=O)OC)N(C(=O)Nc4ccccc4F)C2=NC(C(=O)OC)=C(C(=O)OC)[C@H]13 returned Marburg entry inh 3%[14.2 µM].
Screening Cc1c(Cl)cccc1NC(=O)N1CCC(CN2CCCC2)CC1 returned Lassa entry inh 20%[46.1 µM], Sm TGR block -26% and FMDV antiviral -11%.
CCOC(=O)[C@]12CCC=C1N(Cc1ccco1)C(=O)[C@H](CC(=O)NCCCN1CCCC1=O)C2 was read as FMDV antiviral -21% and RE007 growth inh 6%.
For Cc1cc2oc(C(=O)NCCc3ccc(S(N)(=O)=O)cc3)cc(=O)c2cc1C the results were Marburg entry inh inconclusive, HCV inh 10%, Lassa entry inh 1%[46.1 µM], Sm TGR block -4%, FMDV antiviral -2% and RE007 growth inh inconclusive.
`COc1cc(OC)c(NC(=O)c2cccc(F)c2)cc1Cl` gave Marburg entry inh 9%, HCV inh inconclusive, Lassa entry inh inconclusive, Sm TGR block 3%, FMDV antiviral 6%, RE007 growth inh 3%, HCV confirm inconclusive and HCV cytotox 35%.
`CCOC(=O)N[C@H](O)C(=O)c1cccs1` gave Marburg entry inh -9%.
Screening CCCCCn1c(=O)[nH]c2cc(C(=O)NCCCN3CCC(C)CC3)ccc2c1=O returned Marburg entry inh inconclusive, HCV inh 4.5µM*, Lassa entry inh -20%, Sm TGR block 13%, FMDV antiviral -14%, RE007 growth inh 1%, HCV confirm 16µM* and HCV cytotox 39%.
Screening CNC(=O)NC(=O)C(C)OC(=O)c1c2c(nc3ccccc13)/C(=C/c1cccs1)CC2 (stereo unspecified) returned Marburg entry inh inconclusive, HCV inh 2.8µM*, Lassa entry inh inconclusive, Sm TGR block -5%, FMDV antiviral -17%, RE007 growth inh -7%, HCV confirm 1.8µM* and HCV cytotox 18µM*.
For Cn1c(SCC(=O)NCC2CCCO2)ncc(C(=O)Nc2ccccc2)c1=O (stereo unspecified) the results were Marburg entry inh inconclusive, HCV inh 5µM*, Lassa entry inh -14%, Sm TGR block -8%, FMDV antiviral inconclusive, RE007 growth inh -11%, HCV confirm 9% and HCV cytotox 39%.
`COc1ccc(N(CC(=O)NCCSCc2ccco2)S(=O)(=O)c2ccccc2)cc1OC` gave Marburg entry inh -4%, HCV inh -2%, Lassa entry inh -24%, Sm TGR block -7%, FMDV antiviral -3% and RE007 growth inh 3%.
COc1ccc(NC(=O)COC(=O)c2c3c(nc4ccccc24)CCCC3)cc1Cl was read as Marburg entry inh inconclusive, HCV inh 4.5µM*, Lassa entry inh inconclusive, Sm TGR block -23%, FMDV antiviral inconclusive, RE007 growth inh -21%, HCV confirm 5µM* and HCV cytotox 31µM*.
For Cc1ccc(NC(=O)c2oc3ccccc3c2NC(=O)c2cc3ccccc3o2)cc1 the results were Marburg entry inh inconclusive, Lassa entry inh -2%[46.1 µM], Sm TGR block 0% and FMDV antiviral 0%.
Screening COc1cc2c(=O)n(CCC(=O)NCC3CCCO3)c(=O)n(CC(=O)c3ccc(Cl)cc3)c2cc1OC (stereo unspecified) returned HCV inh 2µM*, Sm TGR block -5%, FMDV antiviral -11%, RE007 growth inh -2%, HCV confirm 7.9µM* and HCV cytotox 26%.
For Cc1ccc(C)c(Cn2cc(S(=O)(=O)c3ccc(Cl)cc3)c(=O)c3cc(F)ccc32)c1 the results were Marburg entry inh 13%[46.1 µM], Lassa entry inh -9%[46.1 µM], Sm TGR block -4% and FMDV antiviral -12%.
Screening O=C(NCc1ccc2c(c1)OCO2)c1ccc2c(c1)N(Cc1ccc(F)cc1)C(=O)c1ccccc1S2=O (stereo unspecified) returned Marburg entry inh 3%[46.1 µM], Lassa entry inh 16%[46.1 µM], Sm TGR block -1% and FMDV antiviral 11%.
